Measurements published in PubChem BioAssay (NCATS).
Records with an inconclusive call do not appear. The source made the active and inactive calls. Calls follow the shape of the dose curve; as a rule, active = well fitted cell-killing curve with a large enough effect; inconclusive = small, poorly fitted or top-dose-only effect; inactive = flat fitted curve, though single readings scatter.
Potency is read from the fitted curve at half-maximal effect.

Assay: Quantitative highthroughput screen to assess conditional lethalithy of NOMO1 cells grown in RPMI1640 with untreated serum (RPMI+s) (AID 1963876); also: nearly all actives have a fitted effect of over 35% in size
Settings: NOMO1 AML cells in RPMI+serum, CellTiter-Glo viability, 48 h; series mostly up to 45.8 µM; viability: at the top concentration
Excerpt: Assay Provider: Jason Cantor Ph.D.
Department of Biochemistry
University of Wisconsin-Madison, Madison, WI, USA
Chemical screening studies have identified drug sensitivities across hundreds of cancer cell lines but most putative therapeutics fail to translate. Discovery and development of drug candidates in models that more accurately reflect nutrient levels in human blood is a major challenge. Here we performed high-throughput screens in conventional versus Human Plasma-Like Medium (HPLM) to identify compounds that were "missed" when screening using the artificial culture condition. Sets of conditional anticancer compounds spanned phases of clinical development and included non-oncology drugs were assessed. […] We also traced conditional phenotypes for several chemotherapeutics to availability of HPLM-specific metabolites and confirmed others for compounds whose reported targets are encoded by nonessential genes. Our findings establish generalizable strategies for exploiting conditional lethality in HPLM to reveal therapeutic candidates and mechanisms of action in cancer cells.
Described herein are the results of each viability screens against three cell lines: NOMO1 (an acute myeloid leukemia cell line); P12-Ichikawa (a T-cell acute lymphoblastic leukemia); and SEM (a B-cell ALL). Each assay was screened using 3 different cell culture media: homemade human plasma-Like medium with 10% dialyzed fetal bovine serum (HPLM+ds); RPMI1640 with 10% untreated FBS and 5mM glucose (RPMI+s); and RPMI1640 with 10% dialyzed fetal bovine serum and 5 mM glucose (RPMI+ds).
PROTOCOL TABLE (as described by Inglese J, Shamu CE and Guy RK. 2007)
SEQUENCE No. (e.g., 1, 2, 3, etc.); […] (e.g., Cells, Incubation, Reagent, etc.); VALUE and DESCRIPTION.
1; Cells; 5 uL; white, solid bottom 1536-well Greiner assay plate.
2; Compounds; 23 nL; Kalypsis pin tool (Wako USA) equipped with a 1536-well pin head to transfer to the assay plates.
3; Incubation; 48 hours; 37C incubation.
4; Reagent; 3 uL; CellTiter Glo (Promega).
5; Incubation; 5 min, room temperature
6; Detection; Luminescence, Viewlux PerkinElmer.
NOTES (numbers refer to Sequence numbers above)
1. Briefly, 5 ul of cell reagent was dispensed using a Multidrop Combi Dispenser. The NOMO1 and SEM cells were plated at 500 cells/well and the P12-Ichikawa line at 1000 cells/well.
2. After seeding the cells, 23 nL of MIPE 4.1 library compounds (in DMSO) were added to each plate using a Kalypsys 1536 Pintool dispenser. Bortezomib at final concentration of […] and DMSO were added to each plate as positive and negative controls respectively. For each screen, MIPE 4.1 compounds were added over an eleven-point concentration range […] in 3-fold dilutions.
3. Each plate was covered with a stainless steel gasketed lid to prevent evaporation and incubated for 48 hour at 37C, 95% relative humidity, and 5% CO2.
4-5. Three microliter CellTilter-GloTM luminescent substrate mix (Promega) reagent was added to the assay plate and incubated at room temperature for 5 min.
6. The luminescence signal was measured using a ViewLux (PerkinElmer) multiplate reader with a 2 second exposure time per plate. Data for each compound were normalized as percent viability such that measurements for DMSO and the empty well controls in each plate were defined as 100% and 0%, respectively.
In the case of `CN(C)S(=O)(=O)c1ccc2c(c1)C(=Cc1cc3c([nH]1)CCCC3)C(=O)N2`, the “viability” value was 99.7% (inactive). For `CC(C)c1ccc2c(c1)c(SC(C)(C)C)c(CC(C)(C)C(=O)O)n2Cc1ccc(Cl)cc1`, the “viability” value was 103% (inactive). For `O=C(O)[C@H](Cc1c[nH]c2ccccc12)N1C(=O)c2ccccc2C1=O`, the “viability” value was 96.9% [at 92.2 µM] (inactive). With `CCOc1cc(N)c(Cl)cc1C(=O)NCC1CN(Cc2ccc(F)cc2)CCO1` (stereo not given) the “viability” value was 96.1% (inactive). With `Nc1nc(Nc2ccc(S(N)(=O)=O)cc2)nn1C(=O)c1c(F)cccc1F` the Potency was 16.6 µM (active). For `NC(=O)N1c2ccccc2CC(=O)c2ccccc21`, the “viability” value was 101% (inactive). With `C=C1C(=CC=C2CCC[C@]3(C)[C@@H]([C@H](C)C=C[C@H](C)C(C)C)CC[C@@H]23)C[C@@H](O)C[C@@H]1O` the Potency was 16.6 µM (active). With `CC(=O)N1CCN(c2ccc(OCc3nn(C)c(C)c3-c3cccc4c(CCCOc5cc(C)c(Cl)c(C)c5)c(C(=O)O)n(Cc5cccnc5)c34)cc2)CC1` the “viability” value was 74.1% (inactive). With `Cn1cnc([N+](=O)[O-])c1Sc1ncnc2nc[nH]c12` the Potency was 6.62 µM (active). With `CCCCN1CCC(CNC(=O)c2c3n(c4ccccc24)CCCO3)CC1` the “viability” value was 82.1% (inactive). In the case of `Cc1cc2cc3c(C)cc(=O)oc3c(C)c2o1`, the “viability” value was 94.1% (inactive). In the case of `NC(=O)c1noc([C@H](CCCC2CCCCC2)CC(=O)NO)n1`, the Potency was 16.6 µM (active). For `C[C@@H]1[C@H](O)[C@@H](C)C=CC=CC=CC=CC=CC=CC=C[C@H](O[C@@H]2O[C@H](C)[C@H](O)[C@H](N)[C@@H]2O)C[C@@H]2O[C@](O)(C[C@@H](O)C[C@@H](O)[C@H](O)CC[C@@H](O)C[C@@H](O)CC(=O)O[C@H]1C)C[C@H](O)[C@@H]2C(=O)O`, the “viability” value was 112% (inactive). For `CC(C)Cc1ccc(C(C)C(=O)O)cc1` (stereo not given), the “viability” value was 103% [at 23.2 µM] (inactive). In the case of `C[C@H](NC(=O)Cc1cc(F)cc(F)c1)C(=O)N[C@H](C(=O)OC(C)(C)C)c1ccccc1`, the “viability” value was 96.6% (inactive). In the case of `Nc1nc(N)c2nc(CNc3ccc(C(=O)NC(CCC(=O)O)C(=O)O)cc3)cnc2n1` (stereo not given), the “viability” value was 102% (inactive). In the case of `COc1ncnc(NS(=O)(=O)c2ccc(N)cc2)c1OC`, the Potency was 4.69 µM (active). For `COc1cc(Nc2nc3ccccc3nc2NS(=O)(=O)c2ccc(NC(=O)c3ccc(C)c(OC)c3)cc2)cc(OC)c1`, the “viability” value was 79.1% (inactive). With `C[C@H]1Oc2cc(cnc2N)-c2c(nn(C)c2C#N)CN(C)C(=O)c2ccc(F)cc21` the “viability” value was 91.9% (inactive). For `CCC(=O)NCC[C@@H]1CCc2ccc3c(c21)CCO3`, the “viability” value was 95.4% (inactive). With `CN(C)c1ccccc1CN1CCCN(Cc2ccccc2N(C)C)C1c1ccncc1` the “viability” value was 83.8% (inactive). For `COc1cccc([C@@H](C)NCCCc2ccccc2Cl)c1`, the “viability” value was 111% (inactive). In the case of `N#Cc1c(N(CC(=O)O)CC(=O)O)sc(C(=O)O)c1CC(=O)O`, the “viability” value was 92.8% (inactive). In the case of `COc1cccc2c1C(=O)c1c(O)c3c(c(O)c1C2=O)C[C@@](O)(C(=O)CO)C[C@@H]3O[C@H]1C[C@H](N)[C@@H](O)[C@H](C)O1`, the Potency was 2.96 µM (active). For `O=C(Nc1nc2ccccc2n1CCN1CCOCC1)c1cccc([N+](=O)[O-])c1`, the “viability” value was 103% (inactive). With `C#Cc1cccc(Nc2ncnc3cc(OC)c(OCCCCCCC(=O)NO)cc23)c1` the Potency was 1.05 µM (active). For `COc1ccc(C=CC(=O)Nc2ccccc2C(=O)O)cc1OC`, the “viability” value was 88.5% (inactive). In the case of `CC(=O)N(C)C1(c2ccccc2)CCN(CCC[C@]2(c3ccc(Cl)c(Cl)c3)CCCN(C(=O)c3ccccc3)C2)CC1`, the Potency was 1.87 µM (active). In the case of `CCc1cnn2c(NCc3ccc[n+]([O-])c3)cc(N3CCCC[C@@H]3CCO)nc12`, the Potency was 0.118 µM (active). With `C=C(C)[C@@H]1CC[C@]2(C)CC[C@]3(C)[C@H](CC[C@@H]4[C@@]5(C)CC[C@H](O)C(C)(C)[C@H]5CC[C@]43C)[C@@H]12` the “viability” value was 95.6% (inactive). In the case of `N#CC(=C(N)Sc1ccccc1N)C(C#N)=C(N)Sc1ccccc1N`, the “viability” value was 74.1% (inactive). In the case of `COc1ccc2c(c1)c(CC(=O)OCC(=O)O)c(C)n2C(=O)c1ccc(Cl)cc1`, the “viability” value was 97.5% (inactive). For `COc1c(Cl)cc2c([nH]c3cnccc32)c1NC(=O)c1cccnc1C`, the “viability” value was 110% (inactive). With `C[C@@H]1CC[C@@]2(OC1)OC1CC3C4CC=C5CC(O)CCC5(C)C4CCC3(C)C1[C@@H]2C` (stereo not given in full) the Potency was 14.8 µM (active). For `COCCCN1CCC(NC(=O)c2cc(Cl)c(N)c3c2OCC3)CC1`, the “viability” value was 97.6% (inactive). For `C=C1C(=CC=C2CCC[C@]3(C)[C@@H]([C@H](C)CCCC(C)(C)O)CC[C@@H]23)C[C@@H](O)C[C@@H]1O`, the “viability” value was 80.5% (inactive). In the case of `CC=CC(=O)N(CC)c1ccccc1C`, the “viability” value was 82.5% (inactive). In the case of `CCc1ccc(C=C2SC(=S)NC2=O)cc1`, the “viability” value was 90.4% (inactive). For `C=C(c1ccc(C(=O)O)cc1)c1cc2c(cc1C)C(C)(C)CCC2(C)C`, the “viability” value was 80.4% (inactive). In the case of `O=C(Nc1c(Cl)cncc1Cl)c1ccc(OC(F)F)c(OCC2CC2)c1`, the “viability” value was 94.5% (inactive).
